Results from PubChem BioAssay (NCATS).
Results filed as inconclusive are left out. Calls of active or inactive are those of the source. Unless noted, calls follow the shape of the full dose curve.

Experiments:
[1] = biological target: Vitamin D3 receptor (Homo sapiens) (UniProt P11473); assay: qHTS assay for small molecule antagonists of vitamin D receptor signaling (AID 588541);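 also: receptor activated by calcitriol during compound treatment; series mostly up to about 77 µM; % is scaled to controls: 0 for no effect and ±100 for the full control effect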
In short: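 VDR-UAS-bla HEK293T cells (2000/well, 2% charcoal-stripped FBS) were treated with titrated compounds plus 1-alpha,25-dihydroxyvitamin D3 (50 nM or 3 nM final) for 16 h at 37 C. CCF4 beta-lactamase fluorescence was read; Hill fits gave IC50.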

[2] = biological target: Vitamin D3 receptor (Homo sapiens) (UniProt P11473); assay: qHTS assay for small molecule agonists of vitamin D receptor signaling (AID 588543);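 also: 0% = DMSO basal and 100% = reference agonist control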
In short: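 VDR-UAS-bla HEK293T cells, 2000/well, 2% charcoal-stripped FBS; compound titration 16 h at 37 C; CCF4 beta-lactamase ratio read. Normalized to 50 nM 1-alpha,25-dihydroxyvitamin D3 (100%) and DMSO; Hill fit gives EC50, efficacy.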

[3] = qHTS assay for small molecule agonists of retinoid X receptor alpha signaling (AID 588544); conditions: HEK293T RXRa-UAS-bla, beta-lactamase reporter, 18 h; 530 nm emission; also: potency is read from the fitted curve at half-maximal effect;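 as to activation: 0% = DMSO basal wells and 100% = reference agonist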
[4] = biological target: Retinoic acid receptor RXR-alpha (Homo sapiens) (UniProt P19793); assay: as above
[5] = qHTS assay for small molecule antagonists of retinoid X receptor alpha signaling (AID 588546; active = well fitted inhibition curve with a large enough effect in the signal ratio, with a control signal flat, not every such curve was filed as active; the % refers to the signal ratio; also: potency is read from the fitted curve at half-maximal effect;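 as to max response: cells stimulated with 9-cis-retinoic acid as agonist; % is scaled to controls: 0 for no effect and ±100 for the full control effect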); conditions: HEK293T RXRa-UAS-bla, beta-lactamase ratio, antagonist mode; measured here: W530 green channel, cytotoxicity proxy
In short: (§1)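 Beta-lactamase reporter inhibition, read as CCF4 fluorescence ratio (ex 405, em 460/530 nm) after 2 h at RT. HEK293T UAS-bla cells, 2500/well, were stimulated with 9-cis-RA at 500 or 100 nM final alongside test compound for 18 h at 37 C.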

[6] = biological target: Retinoic acid receptor RXR-alpha (Homo sapiens) (UniProt P19793); assay: as above; conditions: HEK293T RXRa-UAS-bla, beta-lactamase ratio, antagonist mode
In short: as §1

[7] = qHTS assay for small molecule activators of the p53 signaling pathway (AID 651743; active = well fitted activation curve with a large enough effect in the signal ratio, not every such curve was filed as active; the % refers to the signal ratio; also: series mostly up to about 92 µM; % of control where 0% means no effect); conditions: HCT-116 p53RE-bla, beta-lactamase FRET ratio, 16 h; activation: stronger effect = higher value
In short: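 Agonist-mode quantitative HTS in HCT-116 cells carrying a p53-response-element beta-lactamase reporter; 16 h compound treatment at 37 C, then FRET substrate loading for 2 h at room temperature and fluorescence read.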

[8] = qHTS assay for small molecule activators of the nuclear factor-kappa B (NF-kB) signaling pathway (AID 651749; active = well fitted activation curve with a large enough effect in the signal ratio; the % refers to the signal ratio; also: series mostly up to about 77 µM; % of control where 0% means no effect); conditions: NF-kB-bla ME-180 cells, beta-lactamase FRET ratio, 16 h; activation: stronger effect = higher value
In short: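 Human ME-180 cervical cells with an NF-kB-bla construct; compounds added via 23 nL pin transfer, DMSO as vehicle; incubation 16 hr. Reporter activity measured by FRET disruption.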

[9] = qHTS assay for environmental chemicals that activate the Aryl hydrocarbon Receptor (AhR) signaling pathway (AID 651777; active = well fitted curve in the direction sought with a large enough effect; an effect the other way counts as inactive or inconclusive; also: % of control where 0% means no effect; nearly all actives have a fitted effect of over 15% in size); conditions: 1A2-DRE human hepatoma cells, luciferase, 24 h; activation: stronger effect = higher value
In short: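 Reporter gene assay: hepatoma cells with DRE/CYP1A2-luciferase, 24 hr compound incubation at 37 C, 5% CO2, luminescence after One-Glo (30 min, RT).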

[10] = biological target: Peroxisome proliferator-activated receptor alpha (Homo sapiens) (UniProt Q07869); assay: qHTS assay for small molecule agonists of the peroxisome proliferator-activated receptor alpha (PPARalpha) signaling pathway (AID 651778; active = well fitted curve in the direction sought with a large enough effect; an effect the other way counts as inactive or inconclusive; also: potency is read from the fitted curve at half-maximal effect; as to max response: % of control where 0% means no effect); conditions: PathHunter PPARalpha complementation, chemiluminescence, 6 h; max response: stronger effect = higher value
In short: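 Cells plated at 2,000/well and held overnight at 37 C, 5% CO2, then compound added by pin tool for 6 hr; after PathHunter detection reagent and 60 min at room temperature, chemiluminescence from enzyme complementation was read.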

[11] = qHTS assay for small molecule agonists of the antioxidant response element (ARE) signaling pathway measured by Nrf2-dependant transcriptional activity (AID 720636; active = well fitted curve in the direction sought with a large enough effect in the repeat runs; an effect the other way counts as inactive or inconclusive;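 also: HepG2 cells with an ARE-driven luciferase reporter; % of control where 0% means no effect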)
In short: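 Nrf2-dependent transcription is measured in ARE-luc HepG2 cells: compound is applied for 16 hr at 37 C after a 6 hr attachment period, and luciferase activity is quantified by luminescence using ONE-Glo.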

[12] = qHTS assay for small molecule agonists of the antioxidant response element (ARE) signaling pathway measured by Nrf2-dependant transcriptional activity - cell viability counter screen (AID 720653; active = well fitted curve in the direction sought with a large enough effect in the repeat runs; an effect the other way counts as inactive or inconclusive; also: % is scaled to controls: 0 for no effect and ±100 for the full control effect); conditions: ARE-bla HepG2 viability, CellTiter-Glo ATP luminescence, 16 h; max response: stronger effect = lower value
In short: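 ARE-bla HepG2 cells (2,000/well) rested 5 hrs at 37C/5% CO2, then exposed to compounds in DMSO for 16 hrs. Viability was read in the same wells as intracellular ATP by luminescence, 30 min at room temperature after reagent addition.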

[13] = qHTS assay for cell viability of HEK293 cells (AID 743288; active = well fitted curve in the direction sought with a large enough effect; an effect the other way counts as inactive or inconclusive; also: % is scaled to controls: 0 for no effect and ±100 for the full control effect; nearly all actives have a fitted effect of over 50% in size); conditions: ATP luminescence (CellTiter-Glo), 18 h; max response: stronger effect = lower value
In short: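 Steps: plate 2,000 parental HEK293 cells per well; incubate ≥5 h, 37 C; add compounds in DMSO; incubate 18 h, 37 C; add CellTiter-Glo; wait 30 min at room temperature; read luminescence.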

[14] = qHTS assay for cell viability of the p53RE-bla HCT-116 cell line (AID 743292; active = well fitted curve in the direction sought with a large enough effect; an effect the other way counts as inactive or inconclusive; also: % is scaled to controls: 0 for no effect and ±100 for the full control effect; nearly all actives have a fitted effect of over 55% in size)
In short: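 ATP-based luminescence, 16 h compound exposure at 37 C, p53RE-bla HCT-116 cells at 4,000/well.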

[15] = biological target: Nuclear receptor subfamily 1 group I member 2 (Rattus norvegicus) (UniProt Q9R1A7); assay: qHTS assay for small molecule activators of the rat pregnane X receptor (rPXR) signaling pathway (AID 651751; call rule not given here; also: 0% is about no effect); conditions: rPXR reporter cells, luciferase (One-Glo), 24 h
[16] = biological target: Peroxisome proliferator-activated receptor delta (Homo sapiens) (UniProt Q03181); assay: qHTS assay for small molecule agonists of peroxisome proliferator-activated receptor delta signaling (AID 588534);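 also: 0% = DMSO basal wells and 100% = positive control agonist at 10 µM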
In short: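 Agonist-mode qHTS; reporter cells, 5 hrs 37 C pre-incubation; compound titration, 18 hrs 37 C; CCF4 dye, 2 hrs RT; fluorescence read. EC50/efficacy via Hill fit.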

[17] = biological target: Thyroid hormone receptor beta (Homo sapiens) (UniProt P10828); assay: qHTS assay for small molecule agonists of thyroid hormone receptor beta signaling (AID 588545)
In short: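 Agonist activity was read as beta-lactamase CCF4 fluorescence (405 ex, 460/530 em), scaled between DMSO (0%) and 10 nM T3 (100%), then Hill-fitted for EC50 and efficacy. HEK 293 TR-UAS-bla cells in 2% charcoal/dextran FBS medium were exposed 18 h at 37 C.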

[18] = biological target: Bile acid receptor (Homo sapiens) (UniProt Q96RI1); assay: qHTS assay for small molecule agonists of farnesoid X receptor signaling (AID 588527); conditions: HEK293T FXR-UAS-bla, beta-lactamase ratio, 16 h; activation: stronger effect = higher value;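 also: series mostly up to about 77 µM; 0% = vehicle basal and 100% = reference agonist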
In short: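 Agonist-mode beta-lactamase reporter in GeneBLAzer FXR-UAS-bla HEK293T cells, titration up to 92 uM, 16 h exposure at 37 C, CCF4 fluorescence. Response scaled to DMSO (0%) and 100 uM chenodeoxycholic acid (100%), then Hill-fitted for EC50 and efficacy.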

[19] = qHTS assay for small molecule antagonists of peroxisome proliferator-activated receptor delta signaling (AID 588535; active = well fitted inhibition curve with a large enough effect in the signal ratio, with a control signal flat, not every such curve was filed as active; the % refers to the signal ratio;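 as to max response: cells co-treated with a PPAR-delta agonist as stimulator during compound exposure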); conditions: HEK293T PPARd-UAS-bla, beta-lactamase FRET ratio, 18 h; 460 nm channel
In short: (§2)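 Inhibition of PPAR-delta response element-driven beta-lactamase expression is measured in HEK293T cells exposed to a compound titration series for 18 hrs at 37 C. Half-maximal inhibition comes from Hill equation fitting.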

[20] = biological target: Peroxisome proliferator-activated receptor delta (Homo sapiens) (UniProt Q03181); assay: as above
In short: as §2

Sequence of Peroxisome proliferator-activated receptor delta (Homo sapiens) (Q03181 whole entry, looked up): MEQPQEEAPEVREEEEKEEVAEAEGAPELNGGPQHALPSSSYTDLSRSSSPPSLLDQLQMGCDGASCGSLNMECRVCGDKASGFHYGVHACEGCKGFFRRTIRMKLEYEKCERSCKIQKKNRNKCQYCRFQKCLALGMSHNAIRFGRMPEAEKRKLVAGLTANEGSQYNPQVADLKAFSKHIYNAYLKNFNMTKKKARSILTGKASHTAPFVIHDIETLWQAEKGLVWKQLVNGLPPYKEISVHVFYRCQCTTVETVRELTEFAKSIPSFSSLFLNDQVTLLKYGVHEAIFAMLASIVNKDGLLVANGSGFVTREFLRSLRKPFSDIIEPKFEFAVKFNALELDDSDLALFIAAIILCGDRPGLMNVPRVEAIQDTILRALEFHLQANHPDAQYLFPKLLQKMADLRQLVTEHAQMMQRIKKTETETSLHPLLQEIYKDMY
Sequence of Vitamin D3 receptor (Homo sapiens) (P11473 whole entry, looked up): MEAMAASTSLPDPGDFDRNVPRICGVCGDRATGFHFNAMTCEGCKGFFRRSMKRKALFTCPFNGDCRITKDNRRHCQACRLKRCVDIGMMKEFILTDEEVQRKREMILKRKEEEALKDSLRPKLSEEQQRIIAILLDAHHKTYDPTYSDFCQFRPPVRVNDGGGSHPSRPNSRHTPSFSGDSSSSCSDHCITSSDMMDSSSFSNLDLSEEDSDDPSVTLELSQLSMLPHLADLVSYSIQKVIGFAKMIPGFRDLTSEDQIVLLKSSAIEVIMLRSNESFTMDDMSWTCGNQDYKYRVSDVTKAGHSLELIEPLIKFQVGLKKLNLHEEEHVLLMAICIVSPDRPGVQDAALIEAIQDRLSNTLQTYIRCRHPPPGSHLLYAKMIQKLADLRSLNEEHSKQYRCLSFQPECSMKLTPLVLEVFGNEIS
Sequence of Bile acid receptor (Homo sapiens) (Q96RI1 whole entry, looked up): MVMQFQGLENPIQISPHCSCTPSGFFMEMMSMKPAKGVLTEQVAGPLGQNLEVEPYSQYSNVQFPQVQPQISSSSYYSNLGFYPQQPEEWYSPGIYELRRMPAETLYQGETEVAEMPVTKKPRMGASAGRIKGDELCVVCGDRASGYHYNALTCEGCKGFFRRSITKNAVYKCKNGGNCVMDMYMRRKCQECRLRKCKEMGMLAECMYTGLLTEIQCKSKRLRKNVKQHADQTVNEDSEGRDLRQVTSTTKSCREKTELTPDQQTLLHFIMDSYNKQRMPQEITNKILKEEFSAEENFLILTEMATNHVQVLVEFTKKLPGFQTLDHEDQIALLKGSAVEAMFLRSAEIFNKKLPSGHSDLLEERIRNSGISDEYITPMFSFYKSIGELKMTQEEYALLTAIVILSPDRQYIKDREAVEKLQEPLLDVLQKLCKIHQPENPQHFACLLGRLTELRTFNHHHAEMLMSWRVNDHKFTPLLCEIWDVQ
Sequence of Thyroid hormone receptor beta (Homo sapiens) (P10828 whole entry, looked up): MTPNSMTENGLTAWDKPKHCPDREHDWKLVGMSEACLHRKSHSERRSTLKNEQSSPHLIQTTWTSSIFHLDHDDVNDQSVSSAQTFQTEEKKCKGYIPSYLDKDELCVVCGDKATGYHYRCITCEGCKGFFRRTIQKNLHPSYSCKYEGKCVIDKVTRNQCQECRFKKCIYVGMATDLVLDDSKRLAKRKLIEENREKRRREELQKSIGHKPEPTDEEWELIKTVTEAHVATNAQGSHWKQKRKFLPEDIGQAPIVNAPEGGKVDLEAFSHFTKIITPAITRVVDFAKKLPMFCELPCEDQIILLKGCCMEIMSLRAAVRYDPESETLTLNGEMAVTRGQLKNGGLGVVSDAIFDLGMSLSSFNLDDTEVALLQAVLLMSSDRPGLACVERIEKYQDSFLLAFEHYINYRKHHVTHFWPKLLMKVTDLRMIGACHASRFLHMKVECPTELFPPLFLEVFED
Sequence of Retinoic acid receptor RXR-alpha (Homo sapiens) (P19793 whole entry, looked up): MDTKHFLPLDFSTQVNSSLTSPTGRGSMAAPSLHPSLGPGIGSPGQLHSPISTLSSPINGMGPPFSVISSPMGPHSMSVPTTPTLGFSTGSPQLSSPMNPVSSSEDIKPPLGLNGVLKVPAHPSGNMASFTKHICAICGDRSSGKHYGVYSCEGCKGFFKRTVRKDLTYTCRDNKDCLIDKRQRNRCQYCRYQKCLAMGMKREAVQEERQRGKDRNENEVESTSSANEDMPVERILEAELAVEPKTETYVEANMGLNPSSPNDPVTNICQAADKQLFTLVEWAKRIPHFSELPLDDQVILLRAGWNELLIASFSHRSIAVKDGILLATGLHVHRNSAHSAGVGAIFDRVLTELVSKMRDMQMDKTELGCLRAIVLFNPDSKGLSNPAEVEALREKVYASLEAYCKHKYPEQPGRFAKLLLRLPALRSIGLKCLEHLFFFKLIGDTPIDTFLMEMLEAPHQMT
Sequence of Nuclear receptor subfamily 1 group I member 2 (Rattus norvegicus) (Q9R1A7 whole entry, looked up): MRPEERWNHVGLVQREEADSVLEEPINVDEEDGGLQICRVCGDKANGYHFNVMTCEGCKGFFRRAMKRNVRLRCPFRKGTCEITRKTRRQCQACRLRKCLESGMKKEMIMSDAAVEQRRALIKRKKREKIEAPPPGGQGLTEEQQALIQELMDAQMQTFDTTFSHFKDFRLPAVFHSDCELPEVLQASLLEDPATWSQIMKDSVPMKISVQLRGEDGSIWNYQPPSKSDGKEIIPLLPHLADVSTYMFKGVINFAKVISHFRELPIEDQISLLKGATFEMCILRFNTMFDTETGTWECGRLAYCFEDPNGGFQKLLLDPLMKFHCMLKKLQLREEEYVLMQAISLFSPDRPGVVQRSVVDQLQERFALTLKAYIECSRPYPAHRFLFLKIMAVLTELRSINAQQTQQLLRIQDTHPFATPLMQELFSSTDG
Sequence of Peroxisome proliferator-activated receptor alpha (Homo sapiens) (Q07869 whole entry, looked up): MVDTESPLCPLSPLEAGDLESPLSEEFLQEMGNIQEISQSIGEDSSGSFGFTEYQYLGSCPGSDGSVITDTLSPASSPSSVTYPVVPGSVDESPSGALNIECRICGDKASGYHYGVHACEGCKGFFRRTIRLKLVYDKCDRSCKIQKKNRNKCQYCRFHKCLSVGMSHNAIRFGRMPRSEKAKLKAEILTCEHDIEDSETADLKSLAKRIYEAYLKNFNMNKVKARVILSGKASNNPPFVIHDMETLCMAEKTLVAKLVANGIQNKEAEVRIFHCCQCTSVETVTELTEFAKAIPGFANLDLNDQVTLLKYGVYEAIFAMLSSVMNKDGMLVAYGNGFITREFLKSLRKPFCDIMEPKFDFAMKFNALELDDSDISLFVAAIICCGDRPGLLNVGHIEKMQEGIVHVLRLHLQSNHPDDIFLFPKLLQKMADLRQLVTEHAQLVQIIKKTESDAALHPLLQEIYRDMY

## CC(C)C1(C)N=C(c2nc3ccccc3cc2C(=O)O)NC1=O (centres undefined)
[1]
  Potency: inactive
[2]
  outcome: inactive
[3]
  max response: 5.36%
[4]
  Potency: inactive
[5]
  max response: 6.33%
[6]
  max response: 4.25% (inactive)
[7]
  activation: 1.69% (inactive)
[8]
  activation: -0.622% (inactive)
[9]
  activation: -0.47% (inactive)
[10]
  max response: 0.197% (inactive)
[11]
  Potency: inactive
[12]
  max response: -2.59% (inactive)
[13]
  max response: -6.66% (inactive)
[14]
  Potency: inactive
[15]
  max response: -1.98% (inactive)

## COP(=O)(OC)SCn1c(=O)oc2cc(Cl)cnc21
[16]
  outcome: inactive
[2]
  outcome: inactive
[7]
  activation: 13.8% (inactive)
[8]
  activation: -1.51% (inactive)
[10]
  max response: -1.8% (inactive)
[11]
  Potency: inactive
[12]
  max response: -47.9% (inactive)
[13]
  max response: -26% (inactive)
[14]
  Potency: inactive
[15]
  max response: -7.83% (inactive)

## C#CCN1C(=O)COc2cc(F)c(N3C(=O)C4=C(CCCC4)C3=O)cc21
[16]
  outcome: inactive
[1]
  Potency: inactive
[2]
  outcome: inactive
[3]
  max response: -8.78%
[4]
  Potency: inactive
[17]
  Potency: inactive
[5]
  max response: 5.82%
[6]
  max response: -8.58% (inactive)
[8]
  activation: -1.45% (inactive)
[9]
  activation: 0.764% (inactive)
[10]
  max response: -2.95% (inactive)
[11]
  Potency: inactive
[12]
  max response: -24.6% (inactive)
[13]
  max response: -11.7% (inactive)
[14]
  Potency: inactive
[15]
  max response: 6.57% (inactive)

## CCCCCCCCCCCCCCC(Br)C(=O)O (centres undefined)
[18]
  activation: 4.69% (inactive)
[1]
  Potency: inactive
[2]
  outcome: inactive
[3]
  max response: -6.32%
[4]
  Potency: 31.6 µM (active)
[5]
  max response: 6.53%
[6]
  max response: -14.5% (inactive)
[8]
  activation: 5.98% (inactive)
[9]
  activation: -0.608% (inactive)
[10]
  Potency: 14.1 µM (active)
[12]
  max response: 1.85% (inactive)
[13]
  max response: 3.54% (inactive)
[15]
  max response: -4.78% (inactive)

## Cc1cccc2sc3nncn3c12
[18]
  activation: -0.105% (inactive)
[16]
  outcome: inactive
[19]
  max response: 26.1%
[20]
  Potency: inactive
[3]
  max response: 0.611%
[4]
  Potency: inactive
[17]
  Potency: inactive
[5]
  max response: -10.6%
[6]
  max response: 2.1% (inactive)
[7]
  activation: 2.35% (inactive)
[8]
  activation: 0.0956% (inactive)
[9]
  activation: -0.0294% (inactive)
[10]
  max response: -0.811% (inactive)
[12]
  max response: 0.787% (inactive)
[14]
  Potency: inactive

## CC(C)(C)[C@@H](O)/C(=C\c1ccc(Cl)cc1Cl)n1cncn1
[18]
  activation: 0.6% (inactive)
[16]
  outcome: inactive
[2]
  outcome: inactive
[17]
  Potency: inactive
[5]
  max response: 18.6%
[6]
  Potency: 44.7 µM (active)
[7]
  activation: -3.2% (inactive)
[11]
  Potency: inactive
[12]
  max response: 6.93% (inactive)
[14]
  Potency: inactive
